# Results reported in PubChem BioAssay.
# Active and inactive are the calls of the source. No rule for the calls is given here.
# Tested on: Aerobactin synthetase IucA (Klebsiella pneumoniae, hypervirulent)
# Experiment: IucA enzyme inhibition, biochemical, LOPAC library, absorbance readout (AID 1346212);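 also: 100% = no compound wells and 0% = no enzyme wells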
# Details: IucA enzyme assay, absorbance (OD) readout; active compounds read low;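 tested at 8 µM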
row,Structure (SMILES),remaining activity
1,NC1(C(=O)O)CCc2cc(C(=O)O)ccc21 (centres undefined),110% (inactive)
2,N[C@@H](Cc1cnc[nH]1)C(=O)O,113% (inactive)
3,COc1cc2c(CCNC(C)=O)c[nH]c2cc1O,92.2% (inactive)
4,O=C(O)C1CCCN(CCC=C(c2ccccc2)c2ccccc2)C1 (centres undefined),86.8% (inactive)
5,OCCN1CCN(CC/C=C2/c3ccccc3Sc3ccc(C(F)(F)F)cc32)CC1,105% (inactive)
6,NC(Cc1cccc(-c2ccccc2CP(=O)(O)O)c1)C(=O)O (centres undefined),103% (inactive)
7,N=c1ccn2c(n1)O[C@H]1[C@H](O)[C@@H](CO)O[C@H]12,95.9% (inactive)
8,CC1(C)CCC(NC(=O)[C@@H](N)CCC(=O)O)CC1,116% (inactive)
9,CCCC[C@@]1(C2CCCC2)Cc2cc(OCC(=O)O)c(Cl)c(Cl)c2C1=O,106% (inactive)
10,Nc1nc(Nc2ccccc2)nc2c1ncn2[C@@H]1O[C@H](CO)[C@@H](O)[C@H]1O,106% (inactive)
11,CC(=O)[C@@]1(O)CC[C@H]2[C@@H]3CCC4=CC(=O)CC[C@]4(C)[C@H]3CC[C@@]21C,106% (inactive)
12,Nc1nc2c(nc(Br)n2C2OC3COP(=O)(O)O[C@@H]3C2O)c(=O)[nH]1 (some centres undefined),111% (inactive)
13,COc1cc2ncc(-c3ccccc3)nc2cc1OC,120% (inactive)
14,C=CCN1CCc2c(cc(O)c(O)c2Br)[C@@H](c2ccccc2)C1,116% (inactive)
15,O=c1cc(-c2ccccc2)[nH]c2nc(Cl)ccc12,117% (inactive)
16,CN[C@H](CC(C)C)C(=O)N[C@H]1C(=O)N[C@@H](CC(N)=O)C(=O)N[C@H]2C(=O)N[C@H]3C(=O)N[C@H](C(=O)N[C@H](C(=O)O)c4cc(O)cc(O)c4-c4cc3ccc4O)[C@H](O)c3ccc(c(Cl)c3)Oc3cc2cc(c3O[C@@H]2O[C@H](CO)[C@@H](O)[C@H](O)[C@H]2O[C@H]2C[C@](C)(N)[C@H](O)[C@H](C)O2)Oc2ccc(cc2Cl)[C@H]1O,98.6% (inactive)
17,CC(C)[N+]1(C)[C@@H]2CC[C@H]1CC(OC(=O)C(CO)c1ccccc1)C2 (some centres undefined),118% (inactive)
18,COc1ccccc1N1CCN(CCCNc2c(C)c(=O)n(C)c(=O)n2C)CC1,96.4% (inactive)
19,Cc1cc(NC(=O)Nc2ccc3c(ccn3C)c2)sn1,122% (inactive)
20,CN1C2CCC1CC(NC(=O)c1nn(C)c3ccccc13)C2 (centres undefined),107% (inactive)

row,Structure (SMILES),remaining activity
1,Nc1nc2c(ncn2COC(CO)CO)c(=O)[nH]1,111% (inactive)
2,N[C@@H](CC(=O)O)C(=O)O,111% (inactive)
3,COc1ccc(CCN(C)CCc2ccc(OC)c(OC)c2)cc1OC,122% (inactive)
4,C[C@@H](CN1CCC(Cc2ccccc2)CC1)[C@@H](O)c1ccc(O)cc1,92.9% (inactive)
5,Cc1cccc(C)c1OCC(N)C(C)C (centres undefined),97.7% (inactive)
6,CC(C)C[C@H](NC(=O)[C@@H](O)[C@H](N)Cc1ccccc1)C(=O)O,108% (inactive)
7,O=C(NCCO)c1ccc2c(c1)nc(Nc1cccc(Cl)c1)c1ccncc12,90% (inactive)
8,CCCCCCN(CCCCCC)C(=O)Cc1c(-c2ccc(F)cc2)[nH]c2ccccc12,97.1% (inactive)
9,COC(=O)[C@@H]1[C@H]2C[C@H]3c4[nH]c5ccccc5c4CCN3C[C@@H]2CC[C@@H]1O,124% (inactive)
10,CC(=O)NNC(=O)N1Cc2ccccc2Oc2ccc(Cl)cc21,105% (inactive)
11,Oc1ccc(C2CNCc3sccc32)cc1O (centres undefined),99.3% (inactive)
12,CC(=O)S[C@@H]1CC2=CC(=O)CC[C@]2(C)[C@H]2CC[C@@]3(C)[C@@H](CC[C@@]34CCC(=O)O4)[C@H]12,108% (inactive)
13,O=S(=O)(c1cccc2c(I)cccc12)N1CCCNCC1,107% (inactive)
14,C#CC(N)CCC(=O)O (centres undefined),122% (inactive)
15,Cc1nc2sccn2c(=O)c1CCN1CCC(=C(c2ccccc2)c2ccc(F)cc2)CC1,123% (inactive)
16,N[C@@H](CS(=O)O)C(=O)O,115% (inactive)
17,Nc1nc(Cl)nc2c1ncn2[C@@H]1O[C@H](COP(=O)(O)OP(=O)(O)OP(=O)(O)O)[C@H](O)C1O (some centres undefined),104% (inactive)
18,CCCCCCCCCCCCCCC[C@H](O)[C@H](N)CO,83.3% (inactive)
19,CN(CCOc1ccc(C[C@H](Nc2ccccc2C(=O)c2ccccc2)C(=O)O)cc1)c1ccccn1,117% (inactive)
